# In publication PMC7862700, “An all-to-all approach to the identification of sequence-specific readers for epigenetic DNA modifications on cytosine”:
# Key:
# Experiment in all cases: DAPPL (digital affinity profiling via proximity ligation, sequencing); 10 mM Tris-HCl pH 7.5, 50 mM NaCl, 1 mM DTT, 4% glycerol, room temperature, 30 min; GST-TFs on glutathione beads, 16-mer random dsDNA library, 0.1% formaldehyde crosslink after washing; high values mean tight binding
# FEV = biological target: T1, FEV (Homo sapiens, UniProt Q99581 1-238); details: protein: recombinant; tags: N-terminal GST; dsDNA, one strand shown
# T1 sequence: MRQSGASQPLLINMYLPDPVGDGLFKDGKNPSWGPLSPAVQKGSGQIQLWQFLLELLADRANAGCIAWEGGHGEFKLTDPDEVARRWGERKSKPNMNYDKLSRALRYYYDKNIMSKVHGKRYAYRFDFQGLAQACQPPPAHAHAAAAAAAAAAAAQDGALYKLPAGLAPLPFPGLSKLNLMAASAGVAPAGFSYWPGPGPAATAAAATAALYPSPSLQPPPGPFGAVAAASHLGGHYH
# Outline: (§1)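 Beads coated with glutathione captured GST-fused human transcription factors that had been expressed in yeast, and the factors were then given DNA barcodes and pooled with a tag-only sample. The pools were incubated with 200 nmole of a random double-stranded 16-mer DNA library in Tris/NaCl/DTT/glycerol buffer for 30 min at room temperature, washed, crosslinked with 0.1% formaldehyde and proximity-ligated with BsaI/T4 ligase at 37 °C for 1 h. PCR amplification and Illumina NextSeq500 sequencing came last. Binding signal is each hexamer's read frequency for a factor divided by its frequency for the tag-only sample.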
# ETV5 = ETV5 (Homo sapiens, UniProt P41161 1-510); details: protein: recombinant; tags: N-terminal GST; dsDNA, one strand shown
# Chain of ETV5 (P41161 whole entry): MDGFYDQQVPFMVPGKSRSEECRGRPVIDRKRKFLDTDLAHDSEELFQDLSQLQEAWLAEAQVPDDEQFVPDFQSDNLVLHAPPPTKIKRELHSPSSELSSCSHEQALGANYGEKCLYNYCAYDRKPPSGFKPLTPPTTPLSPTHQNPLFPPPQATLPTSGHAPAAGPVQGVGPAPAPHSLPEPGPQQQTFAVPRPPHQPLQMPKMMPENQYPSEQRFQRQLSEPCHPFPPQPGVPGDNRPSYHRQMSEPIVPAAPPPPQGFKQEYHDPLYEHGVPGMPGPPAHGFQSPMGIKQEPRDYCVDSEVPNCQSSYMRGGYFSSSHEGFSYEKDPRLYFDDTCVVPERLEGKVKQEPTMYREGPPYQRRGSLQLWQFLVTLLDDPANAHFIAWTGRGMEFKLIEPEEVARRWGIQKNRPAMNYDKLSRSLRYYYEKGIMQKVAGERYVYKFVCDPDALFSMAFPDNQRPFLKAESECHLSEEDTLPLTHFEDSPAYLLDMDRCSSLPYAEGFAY
# Outline: as §1
# HSF1 = HSF1 (Homo sapiens, UniProt Q00613 1-529); details: protein: recombinant; tags: N-terminal GST; chain copies: 3; dsDNA, one strand shown
# Chain of HSF1 (Q00613 whole entry): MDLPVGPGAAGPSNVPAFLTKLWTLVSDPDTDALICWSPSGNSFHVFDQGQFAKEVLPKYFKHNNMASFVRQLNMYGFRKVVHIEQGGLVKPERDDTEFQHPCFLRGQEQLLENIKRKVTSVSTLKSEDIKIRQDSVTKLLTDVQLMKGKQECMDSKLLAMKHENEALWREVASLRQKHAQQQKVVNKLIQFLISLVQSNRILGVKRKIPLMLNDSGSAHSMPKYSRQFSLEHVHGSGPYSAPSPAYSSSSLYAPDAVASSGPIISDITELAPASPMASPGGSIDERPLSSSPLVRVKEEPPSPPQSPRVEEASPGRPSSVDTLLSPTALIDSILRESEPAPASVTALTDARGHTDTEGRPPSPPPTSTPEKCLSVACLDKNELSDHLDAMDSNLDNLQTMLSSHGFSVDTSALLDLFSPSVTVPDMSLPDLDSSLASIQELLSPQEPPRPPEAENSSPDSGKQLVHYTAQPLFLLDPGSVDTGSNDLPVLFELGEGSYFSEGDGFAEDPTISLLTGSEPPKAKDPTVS
# Outline: as §1
# SPIC = biological target: T2, SPIC (Homo sapiens, UniProt Q8N5J4 1-248); details: protein: recombinant; tags: N-terminal GST; dsDNA, one strand shown
# T2 sequence: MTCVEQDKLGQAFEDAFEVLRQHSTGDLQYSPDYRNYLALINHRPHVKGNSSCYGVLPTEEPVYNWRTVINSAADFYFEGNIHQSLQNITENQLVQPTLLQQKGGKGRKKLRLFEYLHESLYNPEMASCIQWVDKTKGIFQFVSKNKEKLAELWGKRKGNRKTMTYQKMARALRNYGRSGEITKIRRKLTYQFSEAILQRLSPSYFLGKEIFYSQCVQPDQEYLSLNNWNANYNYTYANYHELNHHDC
# Outline: as §1
# ELF4 = ELF4 (Homo sapiens, UniProt Q99607 1-663); details: protein: recombinant; tags: N-terminal GST; dsDNA, one strand shown
# Chain of ELF4 (Q99607 whole entry): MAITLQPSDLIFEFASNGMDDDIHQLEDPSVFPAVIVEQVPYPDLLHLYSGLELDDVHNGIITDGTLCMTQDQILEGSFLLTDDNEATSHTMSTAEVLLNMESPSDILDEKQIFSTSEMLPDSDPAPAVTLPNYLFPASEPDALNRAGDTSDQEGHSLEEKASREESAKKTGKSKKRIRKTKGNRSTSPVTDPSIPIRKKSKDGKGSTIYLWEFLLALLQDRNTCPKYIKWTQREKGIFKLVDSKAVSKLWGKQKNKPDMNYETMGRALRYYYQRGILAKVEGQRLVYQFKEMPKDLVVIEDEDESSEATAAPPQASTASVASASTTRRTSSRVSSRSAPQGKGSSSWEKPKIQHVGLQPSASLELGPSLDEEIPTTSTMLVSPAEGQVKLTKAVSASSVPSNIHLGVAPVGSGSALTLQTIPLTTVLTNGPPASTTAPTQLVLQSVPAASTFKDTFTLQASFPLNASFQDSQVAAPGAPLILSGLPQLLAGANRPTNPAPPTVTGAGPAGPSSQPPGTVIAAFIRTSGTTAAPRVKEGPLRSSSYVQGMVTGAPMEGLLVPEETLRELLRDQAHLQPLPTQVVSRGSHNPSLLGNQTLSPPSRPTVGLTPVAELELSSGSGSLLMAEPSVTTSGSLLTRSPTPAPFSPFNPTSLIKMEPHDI
# Outline: as §1
# ELK4 = biological target: T3, ELK4 (Homo sapiens, UniProt P28324-2 1-405); details: protein: recombinant; tags: N-terminal GST; dsDNA, one strand shown
# T3 sequence: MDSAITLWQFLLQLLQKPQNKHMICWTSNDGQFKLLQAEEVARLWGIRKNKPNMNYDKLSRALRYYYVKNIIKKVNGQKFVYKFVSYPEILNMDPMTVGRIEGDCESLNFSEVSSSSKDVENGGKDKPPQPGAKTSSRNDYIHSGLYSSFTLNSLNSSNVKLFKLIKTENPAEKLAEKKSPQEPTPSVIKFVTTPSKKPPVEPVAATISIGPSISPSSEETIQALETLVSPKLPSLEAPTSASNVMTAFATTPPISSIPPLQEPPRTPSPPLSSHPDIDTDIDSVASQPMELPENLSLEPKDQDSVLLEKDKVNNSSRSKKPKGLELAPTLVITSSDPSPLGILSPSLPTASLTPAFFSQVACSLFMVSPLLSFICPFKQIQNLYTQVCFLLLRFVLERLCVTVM
# Outline: as §1
# ETV2 = biological target: T4, ETV2 (Homo sapiens, UniProt O00321 1-342); details: protein: recombinant; tags: N-terminal GST; dsDNA, one strand shown
# T4 sequence: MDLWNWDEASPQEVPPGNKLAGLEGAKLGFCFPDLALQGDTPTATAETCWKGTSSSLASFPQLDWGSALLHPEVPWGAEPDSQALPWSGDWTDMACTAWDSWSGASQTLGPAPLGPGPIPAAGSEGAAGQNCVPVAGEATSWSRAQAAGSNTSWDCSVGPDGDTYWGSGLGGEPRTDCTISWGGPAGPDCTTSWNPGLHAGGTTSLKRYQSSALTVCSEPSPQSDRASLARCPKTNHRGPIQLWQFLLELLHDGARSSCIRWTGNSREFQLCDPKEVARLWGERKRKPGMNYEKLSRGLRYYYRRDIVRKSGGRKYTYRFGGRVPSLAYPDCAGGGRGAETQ
# Outline: as §1
# ELF3 = biological target: T5, ELF3 (Homo sapiens, UniProt P78545 1-371); details: protein: recombinant; tags: N-terminal GST; dsDNA, one strand shown
# T5 sequence: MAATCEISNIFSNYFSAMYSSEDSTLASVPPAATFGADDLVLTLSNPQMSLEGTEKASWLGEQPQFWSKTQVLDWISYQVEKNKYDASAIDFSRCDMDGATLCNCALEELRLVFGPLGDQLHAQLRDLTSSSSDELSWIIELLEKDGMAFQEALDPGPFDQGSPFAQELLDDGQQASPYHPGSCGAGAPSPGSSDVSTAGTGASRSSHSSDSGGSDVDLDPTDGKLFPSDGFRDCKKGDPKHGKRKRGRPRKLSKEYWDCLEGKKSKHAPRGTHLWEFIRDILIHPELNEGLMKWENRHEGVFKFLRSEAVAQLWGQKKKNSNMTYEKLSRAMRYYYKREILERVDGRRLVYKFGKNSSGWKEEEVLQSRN
# Outline: as §1
# CRX = CRX (Homo sapiens, UniProt O43186 1-299); details: protein: recombinant; tags: N-terminal GST; dsDNA, one strand shown
# Chain of CRX (O43186 whole entry): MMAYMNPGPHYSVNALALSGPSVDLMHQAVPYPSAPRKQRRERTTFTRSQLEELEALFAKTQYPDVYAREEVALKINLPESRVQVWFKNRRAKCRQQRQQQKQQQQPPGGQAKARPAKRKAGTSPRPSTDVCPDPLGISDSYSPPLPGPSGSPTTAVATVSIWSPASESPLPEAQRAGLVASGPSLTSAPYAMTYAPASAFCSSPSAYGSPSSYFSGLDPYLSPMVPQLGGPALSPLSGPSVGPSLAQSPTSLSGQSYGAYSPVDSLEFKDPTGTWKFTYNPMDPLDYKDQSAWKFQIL
# Outline: as §1
# ETV1 = ETV1 (Homo sapiens, UniProt P50549 1-477); details: protein: recombinant; tags: N-terminal GST; dsDNA, one strand shown
# Chain of ETV1 (P50549 whole entry): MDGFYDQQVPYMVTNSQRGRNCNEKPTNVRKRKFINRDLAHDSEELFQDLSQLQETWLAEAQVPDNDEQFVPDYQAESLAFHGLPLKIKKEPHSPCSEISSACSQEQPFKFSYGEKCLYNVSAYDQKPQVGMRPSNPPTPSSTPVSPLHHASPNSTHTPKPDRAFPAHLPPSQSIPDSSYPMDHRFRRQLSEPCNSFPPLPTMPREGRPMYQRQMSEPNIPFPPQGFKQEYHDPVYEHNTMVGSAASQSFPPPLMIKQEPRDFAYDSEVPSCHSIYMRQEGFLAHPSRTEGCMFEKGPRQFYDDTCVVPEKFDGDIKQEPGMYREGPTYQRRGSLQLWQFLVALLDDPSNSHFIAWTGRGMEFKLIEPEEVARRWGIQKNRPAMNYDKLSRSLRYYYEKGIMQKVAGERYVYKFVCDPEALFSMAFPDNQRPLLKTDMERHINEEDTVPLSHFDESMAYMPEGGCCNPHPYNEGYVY
# Outline: as §1
# ERF = biological target: T6, ERF (Homo sapiens, UniProt P50548 1-548); details: protein: recombinant; tags: N-terminal GST; dsDNA, one strand shown
# T6 sequence: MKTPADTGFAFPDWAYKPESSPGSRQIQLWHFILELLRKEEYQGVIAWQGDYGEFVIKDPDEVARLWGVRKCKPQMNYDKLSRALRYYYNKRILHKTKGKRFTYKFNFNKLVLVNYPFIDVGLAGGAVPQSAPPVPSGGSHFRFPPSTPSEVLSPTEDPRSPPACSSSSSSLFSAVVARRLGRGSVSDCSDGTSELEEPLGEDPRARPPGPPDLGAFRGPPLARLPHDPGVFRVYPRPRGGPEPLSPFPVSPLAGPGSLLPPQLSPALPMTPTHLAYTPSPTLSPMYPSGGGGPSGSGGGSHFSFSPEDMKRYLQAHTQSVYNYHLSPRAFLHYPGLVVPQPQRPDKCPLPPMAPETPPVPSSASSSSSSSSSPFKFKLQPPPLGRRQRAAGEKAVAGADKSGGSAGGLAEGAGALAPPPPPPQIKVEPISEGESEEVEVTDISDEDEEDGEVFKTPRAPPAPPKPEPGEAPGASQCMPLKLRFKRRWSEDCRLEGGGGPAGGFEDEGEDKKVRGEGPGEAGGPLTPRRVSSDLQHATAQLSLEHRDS
# Outline: as §1
# ETV3L = biological target: T7, ETV3L (Homo sapiens, UniProt Q6ZN32 1-361); details: protein: recombinant; tags: N-terminal GST; dsDNA, one strand shown
# T7 sequence: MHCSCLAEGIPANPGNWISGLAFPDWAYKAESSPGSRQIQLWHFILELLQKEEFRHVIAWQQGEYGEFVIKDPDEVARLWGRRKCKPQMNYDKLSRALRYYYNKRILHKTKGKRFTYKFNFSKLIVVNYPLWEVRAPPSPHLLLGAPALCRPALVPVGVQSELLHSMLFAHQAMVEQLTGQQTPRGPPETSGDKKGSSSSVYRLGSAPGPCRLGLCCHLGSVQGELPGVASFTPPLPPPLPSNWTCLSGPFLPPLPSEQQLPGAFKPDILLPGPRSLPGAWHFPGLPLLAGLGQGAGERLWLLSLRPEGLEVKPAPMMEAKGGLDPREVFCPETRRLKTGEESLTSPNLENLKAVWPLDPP
# Outline: as §1
# ETS2 = biological target: T8, ETS2 (Homo sapiens, UniProt P15036 1-469); details: protein: recombinant; tags: N-terminal GST; dsDNA, one strand shown
# T8 sequence: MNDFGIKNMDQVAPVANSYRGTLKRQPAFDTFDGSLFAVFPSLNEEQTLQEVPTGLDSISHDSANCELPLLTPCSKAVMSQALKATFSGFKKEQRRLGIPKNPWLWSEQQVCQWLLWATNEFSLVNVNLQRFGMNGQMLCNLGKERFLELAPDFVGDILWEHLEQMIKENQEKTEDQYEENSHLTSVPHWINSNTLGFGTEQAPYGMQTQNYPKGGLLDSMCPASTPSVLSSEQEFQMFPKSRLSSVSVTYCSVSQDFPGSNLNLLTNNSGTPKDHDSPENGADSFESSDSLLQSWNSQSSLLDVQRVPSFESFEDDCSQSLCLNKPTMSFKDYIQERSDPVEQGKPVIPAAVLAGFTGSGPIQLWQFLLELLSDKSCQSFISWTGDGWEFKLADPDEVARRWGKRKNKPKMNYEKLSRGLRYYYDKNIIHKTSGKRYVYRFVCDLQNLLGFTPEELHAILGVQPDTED
# Outline: as §1
# SPDEF = biological target: T9, SPDEF (Homo sapiens, UniProt O95238 1-335); details: protein: recombinant; tags: N-terminal GST; dsDNA, one strand shown
# T9 sequence: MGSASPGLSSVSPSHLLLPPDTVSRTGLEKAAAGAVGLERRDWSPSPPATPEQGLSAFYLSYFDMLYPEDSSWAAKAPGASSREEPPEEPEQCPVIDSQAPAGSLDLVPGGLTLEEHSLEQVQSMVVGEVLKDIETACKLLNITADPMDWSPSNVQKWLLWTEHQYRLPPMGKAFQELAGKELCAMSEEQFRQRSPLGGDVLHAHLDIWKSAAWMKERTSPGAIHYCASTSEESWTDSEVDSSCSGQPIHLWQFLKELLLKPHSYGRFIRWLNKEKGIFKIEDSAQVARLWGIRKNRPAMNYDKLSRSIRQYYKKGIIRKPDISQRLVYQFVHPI
# Outline: as §1
# ETV7 = biological target: T10, ETV7 (Homo sapiens, UniProt Q9Y603 1-341); details: protein: recombinant; tags: N-terminal GST; dsDNA, one strand shown
# T10 sequence: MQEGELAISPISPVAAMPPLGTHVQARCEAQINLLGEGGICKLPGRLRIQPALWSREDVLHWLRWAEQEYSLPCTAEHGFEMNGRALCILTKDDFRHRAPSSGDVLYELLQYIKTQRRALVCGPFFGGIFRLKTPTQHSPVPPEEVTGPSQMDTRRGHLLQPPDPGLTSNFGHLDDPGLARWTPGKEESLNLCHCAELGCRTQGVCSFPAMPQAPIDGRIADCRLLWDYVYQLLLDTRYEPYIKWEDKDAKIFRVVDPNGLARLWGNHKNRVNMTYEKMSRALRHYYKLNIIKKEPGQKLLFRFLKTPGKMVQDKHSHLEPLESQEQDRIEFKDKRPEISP
# Outline: as §1
# ELF5 = biological target: T11, ELF5 (Homo sapiens, UniProt Q9UKW6-2 1-255); details: protein: recombinant; tags: N-terminal GST; dsDNA, one strand shown
# T11 sequence: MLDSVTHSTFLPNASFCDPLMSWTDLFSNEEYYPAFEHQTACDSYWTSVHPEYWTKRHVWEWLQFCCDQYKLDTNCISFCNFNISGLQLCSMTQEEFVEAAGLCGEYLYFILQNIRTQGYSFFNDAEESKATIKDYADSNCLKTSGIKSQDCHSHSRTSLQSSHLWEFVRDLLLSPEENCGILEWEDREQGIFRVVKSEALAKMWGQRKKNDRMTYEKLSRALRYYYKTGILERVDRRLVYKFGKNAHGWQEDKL
# Outline: as §1
# ETV3 = biological target: T12, ETV3 (Homo sapiens, UniProt P41162-2 1-143); details: protein: recombinant; tags: N-terminal GST; dsDNA, one strand shown
# T12 sequence: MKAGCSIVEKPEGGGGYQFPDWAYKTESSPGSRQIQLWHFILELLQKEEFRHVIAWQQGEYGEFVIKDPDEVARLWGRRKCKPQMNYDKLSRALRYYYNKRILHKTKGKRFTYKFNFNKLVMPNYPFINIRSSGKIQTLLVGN
# Outline: as §1
# ETV6 = ETV6 (Homo sapiens, UniProt P41212 1-452); details: protein: recombinant; tags: N-terminal GST; dsDNA, one strand shown
# Chain of ETV6 (P41212 whole entry): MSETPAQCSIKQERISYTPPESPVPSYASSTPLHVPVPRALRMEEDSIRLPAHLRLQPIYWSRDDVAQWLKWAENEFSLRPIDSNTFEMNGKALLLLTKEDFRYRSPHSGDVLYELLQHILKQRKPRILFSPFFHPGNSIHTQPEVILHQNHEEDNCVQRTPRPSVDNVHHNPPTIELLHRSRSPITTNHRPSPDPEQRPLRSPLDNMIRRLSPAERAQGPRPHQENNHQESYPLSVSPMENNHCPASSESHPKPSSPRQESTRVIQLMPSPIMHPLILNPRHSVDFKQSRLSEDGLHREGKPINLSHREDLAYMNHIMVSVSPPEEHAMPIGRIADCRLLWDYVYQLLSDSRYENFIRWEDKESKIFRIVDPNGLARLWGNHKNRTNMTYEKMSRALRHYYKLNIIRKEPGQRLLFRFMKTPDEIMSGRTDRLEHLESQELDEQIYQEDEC
# Outline: as §1
sequence,measurement,setting,value
TACCAC,binding signal,FEV,"1.3 fold enrichment (6-mer frequency, TF over GST control)"
same,binding signal,ETV5,"1.19 fold enrichment (6-mer frequency, TF over GST control)"
same,binding signal,HSF1,"1.12 fold enrichment (6-mer frequency, TF over GST control)"
same,binding signal,SPIC,"1.25 fold enrichment (6-mer frequency, TF over GST control)"
same,binding signal,ELF4,"1.23 fold enrichment (6-mer frequency, TF over GST control)"
same,binding signal,ELK4,"1.18 fold enrichment (6-mer frequency, TF over GST control)"
same,binding signal,ETV2,"1.2 fold enrichment (6-mer frequency, TF over GST control)"
same,binding signal,ELF3,"1.25 fold enrichment (6-mer frequency, TF over GST control)"
same,binding signal,CRX,"1.17 fold enrichment (6-mer frequency, TF over GST control)"
same,binding signal,ETV1,"1.24 fold enrichment (6-mer frequency, TF over GST control)"
same,binding signal,ERF,"1.21 fold enrichment (6-mer frequency, TF over GST control)"
same,binding signal,ETV3L,"1.26 fold enrichment (6-mer frequency, TF over GST control)"
same,binding signal,ETS2,"1.27 fold enrichment (6-mer frequency, TF over GST control)"
same,binding signal,SPDEF,"1.16 fold enrichment (6-mer frequency, TF over GST control)"
same,binding signal,ETV7,"1.15 fold enrichment (6-mer frequency, TF over GST control)"
same,binding signal,ELF5,"1.29 fold enrichment (6-mer frequency, TF over GST control)"
same,binding signal,ETV3,"1.2 fold enrichment (6-mer frequency, TF over GST control)"
same,binding signal,ETV6,"1.21 fold enrichment (6-mer frequency, TF over GST control)"
